# Records with an inconclusive call do not appear. A number with no mark means an inactive call. Calls come from the whole dose curve; as a rule, active = well fitted curve in the direction sought with a large enough effect; inconclusive = small, poorly fitted or top-dose-only effect, or effect the other way, or another doubt; inactive = no such curve, though single readings can be large or run the other way.
# Molecular target: Pyruvate kinase PKLR (Homo sapiens) (UniProt P30613)
# Test: Secondary LDH Assay for Activators of Human Reticulocyte Pyruvate Kinase: for Probe SAR
# Details: purified hPK-R, LDH-coupled NADH fluorescence kinetic; series mostly up to 58.4 µM; activity change, positive = activation: at the top concentration
# Method in brief: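 LDH-coupled kinetic readout of pyruvate formation: NADH (0.2 mM) fluorescence decline over 3-6 minutes gave initial rates. Reactions held 10 nM hPK-R, 1 uM LDH, 0.1 mM PEP and 4.0 mM ADP at pH 8.0; activation normalized to fructose-bis-phosphate-type EC100.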
# Chain of Pyruvate kinase PKLR (Homo sapiens) (P30613 whole entry, looked up): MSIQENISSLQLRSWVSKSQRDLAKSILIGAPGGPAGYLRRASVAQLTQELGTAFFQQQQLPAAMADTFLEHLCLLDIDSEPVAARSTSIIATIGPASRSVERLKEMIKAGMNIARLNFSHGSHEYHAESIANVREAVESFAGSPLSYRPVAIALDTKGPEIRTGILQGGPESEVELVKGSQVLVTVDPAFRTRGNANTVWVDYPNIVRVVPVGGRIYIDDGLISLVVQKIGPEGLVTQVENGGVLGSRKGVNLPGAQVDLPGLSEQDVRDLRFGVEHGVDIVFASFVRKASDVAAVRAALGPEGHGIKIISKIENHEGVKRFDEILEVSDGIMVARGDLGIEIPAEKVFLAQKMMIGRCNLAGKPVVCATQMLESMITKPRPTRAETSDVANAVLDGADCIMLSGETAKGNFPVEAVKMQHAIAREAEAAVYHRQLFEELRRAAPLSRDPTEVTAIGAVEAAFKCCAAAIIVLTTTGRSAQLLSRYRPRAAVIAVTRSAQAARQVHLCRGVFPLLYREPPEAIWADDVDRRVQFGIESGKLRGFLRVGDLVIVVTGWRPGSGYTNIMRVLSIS
row,SMILES,"activity change, positive = activation [%]"
1,O=C1c2ccccc2C(=O)N1Cc1ccccn1,-3.89
2,Cc1ccccc1NS(=O)(=O)c1ccc2c(c1)CCC(=O)N2,4.32
3,Cc1cc(N2C(=O)c3ccccc3C2=O)no1,11.2
4,O=C1c2ccccc2C(=O)N1Cc1cccnc1,-0.262
5,O=C1c2ccccc2C(=O)N1c1cccc(Cl)c1,-6.91
6,O=C1c2ccccc2C(=O)N1c1ccc2ccccc2n1,-3.58
7,Cc1nc(-c2ccc(S(=O)(=O)Nc3ccc(C)c(C)c3)s2)cs1,20.7
8,Cc1ccc(NS(=O)(=O)c2cc3c(cc2N(C)C)CCC(=O)N3)cc1C,6.64
9,COc1cccc(N2C(=O)c3ccccc3C2=O)n1,8.18
10,Cc1ccccc1Nc1c(-c2ccc(Cl)s2)nc2ccccn12,13.1
11,Cc1ccc(NS(=O)(=O)c2cccc(Cl)c2)cc1C,14.8
12,Cc1ccc(-c2nc3ccc(Cl)cn3c2Nc2ccccc2)o1,-3.81
13,Cc1ccc(NS(=O)(=O)c2cc3c(cc2N(C)C)NC(=O)CC3)cc1C,5.45
14,COc1ccc(NS(=O)(=O)c2ccc3c(c2)CCC(=O)N3)cc1,3.97
15,Cc1ccc(NS(=O)(=O)c2cc3c(cc2-c2ccsc2)NC(=O)CO3)cc1C,8.38
16,O=C1CCc2cc(S(=O)(=O)Nc3ccncc3)ccc2N1,12.1
17,O=C1CCc2cc(S(=O)(=O)Nc3ccc(F)cc3)ccc2N1,4.65
18,Cc1ccc(NS(=O)(=O)c2ccc3c(c2)oc(=O)n3C)cc1C,15.8

# From PubChem BioAssay AID2562 (National Center for Advancing Translational Sciences (NCATS), 2010)
